Assay outcomes (PubChem)
Rows were chosen to be rich in hits. Some 10% of all compounds tested hit in one or more screens of this group.
BAZ2B inh: qHTS Assay for Inhibitors of BAZ2B. hit rate 4.4% among 360,000. Potency, µM (series often up to 114 µM), hits mostly inhibitors. AlphaScreen BAZ2B-H3K14Ac peptide displacement. Bromodomain adjacent to zinc finger domain protein 2B (Homo sapiens), Q9UIF8; note: nearly all actives have a fitted effect of over 60% in size
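AlphaScreen displacement of biotin-H3(5-23)K14Ac peptide (50 nM final) from BAZ2B (50 nM final) in PBS pH 7.4, 0.01% Tween-20; complex preformed 30 min RT, then compounds (top 110 uM) 30 min RT, beads 20 min dark.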
HP1b binding inh: HTS for Inhibitors of HP1-beta Chromodomain Interactions with Methylated Histone Tails. Potency, µM (highest dose often 114 µM), usual class: inhibitors. hit rate 0.56% among 390,000. Chromobox protein homolog 1 (Homo sapiens), P83916. AID 540317, 2011. AlphaScreen HP1-beta / biotin-H3K9me3 peptide binding; note: nearly all actives have a fitted effect of over 70% in size
Target sequence (P83916 whole entry, looked up): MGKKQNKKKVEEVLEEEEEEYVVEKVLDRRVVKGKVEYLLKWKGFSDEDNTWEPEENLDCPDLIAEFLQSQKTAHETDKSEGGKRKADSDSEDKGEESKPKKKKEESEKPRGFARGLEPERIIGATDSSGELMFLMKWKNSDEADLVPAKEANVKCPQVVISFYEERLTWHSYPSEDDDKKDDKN
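HP1-beta protein (50 nM final) preincubated 30 min at room temperature with biotinylated H3(1-18)K9me3 peptide (50 nM) in PBS pH 7.4, 0.01% Tween-20, then compound added for 30 min. AlphaScreen streptavidin donor/nickel chelate acceptor beads (10 ug/mL final), 30 min dark, luminescence read.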
G9a inh: qHTS Assay for Inhibitors of Histone Lysine Methyltransferase G9a; Histone-lysine N-methyltransferase EHMT2 (Homo sapiens), Q96KQ7; G9a H3K9 monomethylation, AlphaScreen, 2 h; Potency, µM (highest dose often 102 µM), hits mostly inhibitors; hit rate 8.8% among 350,000; AID 504332, 2011; note: nearly all actives have a fitted effect of over 75% in size
Target sequence (Q96KQ7 913-1193 limits assumed): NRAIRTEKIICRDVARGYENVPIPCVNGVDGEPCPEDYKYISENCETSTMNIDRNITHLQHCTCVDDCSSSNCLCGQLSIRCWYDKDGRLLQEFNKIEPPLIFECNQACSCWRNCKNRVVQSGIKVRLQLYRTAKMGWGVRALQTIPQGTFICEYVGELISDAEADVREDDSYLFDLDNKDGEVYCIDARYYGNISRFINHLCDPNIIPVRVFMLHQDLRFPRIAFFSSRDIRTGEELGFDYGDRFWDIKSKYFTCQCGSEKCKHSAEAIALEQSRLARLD
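Using a bead-based AlphaScreen, monomethylated H3K9 product from 2 h room-temperature reactions (G9a 20 nM, peptide 500 nM, SAM 20 uM) was detected with 0.5 ug/mL rabbit anti-H3K9me1 antibody.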
CtBP-E1A inh: qHTS Assay for Inhibitors of the CtBP/E1A Interaction. CtBP / adenovirus E1A interaction (AlphaScreen). AlphaScreen GST-E1A/His-CtBP binding, 1536-well; hits give low values. activity change, % (test concentration not listed). hit rate 0.49% among 340,000; in the data active = activity change below about -65%; inconclusive = mostly about -30% to -63%
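AlphaScreen with 125 nM GST-E1A and 125 nM His-CtBP (5X stocks) in Tris pH 8.0, 300 mM NaCl, BSA, Tween 20, TCEP. Compounds preincubated 2 h at 37 deg C, then glutathione donor/nickel acceptor beads added for 1 h at 37 deg C in dark.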
JMJD2A Tudor inh: qHTS Assay for Inhibitors of JMJD2A-Tudor Domain. AlphaScreen JMJD2A-Tudor / H3K4me3 peptide binding. Potency, µM (titrated, usually from 114 µM), actives largely listed as inhibitors. hit rate 4.4% among 390,000. AID 504339, 2011; note: nearly all actives have a fitted effect of over 50% in size
Six1-Eya2 inh: qHTS Assay for Inhibitors of the Six1/Eya2 Interaction. AlphaScreen GST-Six1/His-Eya2 binding, biochemical; hits give low values. Homeobox protein SIX1 (Homo sapiens) + Protein phosphatase EYA2 (Homo sapiens), …. AID 651725, 2012. hit rate 0.56% among 360,000. activity change, % (no concentration beside the values); in the data active = activity change below about -65%; inconclusive = mostly about -30% to -63%
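AlphaScreen luminescence read after one hour at 37 °C in darkness. Pin-transferred compounds met GST-Six1 and His-Eya2 protein (5X stock 250 nM/500 nM) plus glutathione donor and Ni-chelate acceptor beads (5X, 50 ug/mL).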
Numbers stand for hits; - = inactive; ? = inconclusive; . = no result given; ! = not active in a repeat; [ ] = remark or other dose. Unless noted, calls come from the whole dose curve; as a rule, active = well fitted inhibition curve with a large enough effect; inconclusive = small, poorly fitted or top-dose-only effect; inactive = no such curve, though single readings can be large or run the other way.

SMILES	BAZ2B inh	HP1b binding inh	G9a inh	CtBP-E1A inh	JMJD2A Tudor inh	Six1-Eya2 inh
Cc1ccc(S(=O)(=O)n2nc(-c3ccco3)nc2SCc2ccccc2)cc1	?	-	?	-	-	-
Cc1ccccc1NC(=S)N1CCC(NC(=O)c2ccco2)CC1	-	-	-	-	-	-
NC(=O)c1ccc(NC(=O)COC(=O)CCC2CCCCC2)cc1	.	-	.	-	-	-
COc1cc(C(=O)Oc2ccc(Br)cc2C(=S)N2CCOCC2)cc(OC)c1OC	-	?	10µM	-71.3	-	-83.4
Cc1ccn2c(=O)cc(COc3ccc(NC(=O)C(C)(C)C)cc3)nc2c1	-	-	-	.	-	.
CC1CC(C)(C)NC(=S)O1 (stereo not drawn)	-	-	79µM!	-	-	-
O=C(O)c1occc1CSc1ccccc1	-	-	?	-	-	-
C[n+]1c(-c2ccccc2)cc2c(=Cc3ccccc3)c3ccccc3n21	.	?	.	-	40µM	?
COc1cc(C(=S)N2CCOCC2)cc(Br)c1OS(=O)(=O)c1ccccc1	-	-	.	-	?	-
Cc1ccc(S(=O)(=O)/N=C2/C=C(C3C(=O)CC(C)(C)CC3=O)C(=O)c3ccccc32)cc1	?	-	8.91µM	-	?	-
Nc1nonc1-c1nc2ccccc2n1CC(=O)Nc1ccccc1C(=O)O	-	-	-	.	-	.
CNCCC=C1c2ccccc2C=Cc2ccccc21	.	-	-[21.5 µM]	-	-	-
CCN(C(=O)C(NS(=O)(=O)c1cccc2nsnc12)c1ccccc1)c1ccccc1 (stereo not drawn)	.	-	2.8µM	.	?	.
O=S1(=O)N=C(Oc2ccccc2Cl)c2ccccc21	.	.	.	.	112µM	.
Cc1c(CCC(=O)O)c(=O)oc2c(C)c3occ(-c4ccc(Cl)cc4)c3cc12	56µM	?	?	-81	?	-86
CCN(CC)CCN(Cc1cc2cc3c(cc2[nH]c1=O)OCO3)C(=S)NCC(C)C	-	-	-	-	-	-
Oc1ccccc1/C=N/NC(=S)NC1CC2CC1C1C=CCC21 (stereo not drawn)	-	-	-	?	?	?
COCC(C)N=C1NN=C(c2c[nH]c3ccccc23)CS1 (stereo not drawn)	-	-	-	.	-	-
Cc1nc(NC(=O)CC(C)C)sc1-c1csc(Nc2ccc(Cl)cc2)n1	?	?	-[0.501 µM]	-	?	-
c1cncc(CNC2CCCc3ccccc32)c1 (stereo not drawn)	-	-	45µM	-	?	-
COc1ccc(N2C(=S)NC(C)(C)CC2(C)c2ccc(OC(C)=O)cc2OC(C)=O)cc1 (stereo not drawn)	?	-	79µM	-	-	-
CCCCCCCCCCC[N+](C)(C)CC/C=C1/c2ccccc2Sc2ccc(Cl)cc21	-	-	35.5µM	.	?	-
N#Cc1c(NC(=O)c2ccncc2)sc2c1CCC2	50µM	-	11µM	-	63µM	-
C/C=C/c1ccc(OCCOCCNCc2ccccc2)c(OC)c1	50µM	-	7.9µM	.	28µM	-
O=C(O)c1ccccc1Nc1ccccc1	-	-	24µM	-	-	-
SMILES	BAZ2B inh	HP1b binding inh	G9a inh	CtBP-E1A inh	JMJD2A Tudor inh	Six1-Eya2 inh
COc1ccc(-c2cc(-c3ccccc3)nc(N)n2)c(O)c1	.	-	.	-	-	-76.6
CC1CC1C(=O)Nc1cc(S(=O)(=O)N2CCOCC2)ccc1N1CCCC1 (stereo not drawn)	-	-	?	-	-	-
NCC(O)C1CCCCCCC1 (stereo not drawn)	.	.	-	.	.	.
O=C1C=C(O)c2[nH]c(=O)ccc2C1=O	.	-	.	-	10µM	-
CS(=O)c1ccccc1-c1nc(-c2cccc(Cl)c2)no1 (stereo not drawn)	-	-	-	-	35µM	-
CC(=O)c1ccc(Sc2ccccc2N)c([N+](=O)[O-])c1	?	-	44.7µM	.	?	-
COc1ccccc1N=Nc1[nH]c2ccc(C)cc2c1O	50µM	-	11µM	-	?	-
C=CCOc1ccc(C2c3c(oc4ccccc4c3=O)C(=O)N2CCCN2CCOCC2)cc1 (stereo not drawn)	-	-	50.1µM	-	-	-
O=C(CC1Nc2ccccc2NC1=O)NCCc1ccccc1 (stereo not drawn)	-	-	11µM	-	-	-
C[C@H](CO)N1C[C@H](C)[C@H](CN(C)S(=O)(=O)c2ccc3ccccc3c2)OCc2cnnn2CCCC1=O	.	.	.	-	.	-
CCOC(=O)C1=C[C@]2(CC)CCCN3CCc4c(n1c1ccccc41)[C@@H]32	?	-	22.4µM!	-	-	-
CCc1cnc2c(c1SCC(=O)NCc1ccc(F)cc1)c(=O)n(C)c(=O)n2C	-	-	-	.	-	.
O=C(O)c1ccc(NNC(=S)Nc2cc(C(F)(F)F)ccc2Cl)cc1	?	-	35µM	-	-	-
COc1cc(OC)cc(C(=O)Nc2cccc3cccnc23)c1	-	-	.	-	-	-
Cc1ccc(NC(=O)c2ccco2)c(OCc2cc(=O)n3cc(C)sc3n2)c1	-	-	-	.	-	.
COc1ccc(-c2nnc(SCC(=O)N3CCCC3=O)n2N)cc1OC	.	-	.	.	-	-
CC(C)n1c(=O)c2oc3ccccc3c2n(CC(=O)Nc2ccccc2Cl)c1=O	-	-	-	.	-	.
CNC(C)C#Cc1ccc2c(=O)c3c(OC)cccc3oc2c1 (stereo not drawn)	-	.	.	.	.	.
CC(C)CCC(CCN1CCCC1)c1ccc2c(c1)OCO2 (stereo not drawn)	-	?	-	-	1.4µM	-
CC(=O)C1CCC2C3CCC4=CC(=O)CCC4(C)C3(F)C(O)CC12C (stereo not drawn)	.	-	.	-	-	-
O=C(NCCCn1ccnc1)c1ccc2nccnc2c1	50µM	-	.	?	-	-
O=C(NNc1ncnc2ccccc12)c1cccc(Cl)c1	79µM	-	79µM	-	-	-
COc1ccc(CNC(=O)c2cnc3sc4cc(OC)ccc4n3c2=O)cc1	-	-	-	.	-	.
COc1ccc(N2CCN(c3ccc(N4C(=O)COCC4=O)cc3[N+](=O)[O-])CC2)cc1	?	-	50µM	-	-	-
CCN(CC)S(=O)(=O)c1ccc(N=Nc2cc(C)cc(Br)c2O)cc1	.	?	.	-	?	-
O=C(NCC(c1cccs1)N1CCOCC1)C1CCN(S(=O)(=O)c2cccc(C(F)(F)F)c2)CC1 (stereo not drawn)	-	-	?	-	-	-
COc1ccc(/C=N/Nc2nncn2N)cc1Br	?	-	.	?	-	-74.9
Cc1ccc(NC(=O)c2ccccc2-c2ccccc2C(=O)O)cc1C	?	-	?	-	-	-
